# Several values for one entry are separate records, joined by “and”; a condition that tells them apart may be missing. Identical values can stand only once. A number with no mark means an inactive call. Inconclusive results are not listed. Activity calls are given as the source filed them. Unless noted, the call rests on the fitted dose curve; in most records, active means well fitted curve in either direction with a large enough effect (not every such curve was filed as active); inconclusive means small, poorly fitted or top-dose-only effect, or another doubt; inactive means flat fitted curve, though single readings scatter.
# Legend:
# [1] = Stat Signaling Pathway (AID 446); settings: ME-180 SIE beta-lactamase reporter, IL-6 stimulated, 5 h;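 further: ME-180 cervical cancer cells given 40 pM IL-6 alongside compound; SIE-controlled beta-lactamase reporter measured as 460/530 nm FRET emission ratio; on the % scale 0 is the no-effect control and ±100 the full control effect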
# Procedure, shortened: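 ME-180 cells carrying a SIE-driven beta-lactamase reporter are stimulated with 40 pM IL-6 for 5 h at 37C in the presence of compound. The 460/530 nm FRET substrate ratio is read after 2.5 h at RT. Data are normalised to 300 pM IL-6 and to 125 nM JAK inhibitor controls.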
# [2] = molecular target: Glucocorticoid receptor (Homo sapiens) (UniProt P04150); assay: GR-GFP Redistribution (AID 450;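 active means compounds whose dose series gives a full or clear partial fitted curve of increased nuclear translocation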; further: potency means the concentration at half of the fitted maximal effect); settings: U2OS GR-GFP nuclear translocation, laser cytometry, 2 h
# [3] = molecular target: Glucocorticoid receptor (Homo sapiens) (UniProt P04150); assay: GR-EFC Redistribution (AID 451; calls by dose curve; further: potency means the concentration at half of the fitted maximal effect); settings: CHO-K1 GR-EFC translocation, beta-gal luminescence, 2 h
# Procedure, shortened: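 CHO-K1 cells stably expressing nuclear-localized β-gal enzyme acceptor and GR fused C-terminally to the enzyme donor fragment; ligand-driven nuclear translocation restores β-gal by complementation. Compounds titrated up to 46 uM final, 2 h at 37 °C; luminescence read.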
# [4] = molecular target: Mitogen-activated protein kinase 10 (Mus musculus) (UniProt Q61831); assay: JNK3 AlphaScreen Assay (AID 530); settings: JNK3 lysate, c-Jun phosphorylation; series mostly up to 57.1 µM;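 further: kinase came from lysate of stimulated human HepG2 cells; signal reports phosphorylation of biotinylated GST-cJun 1-79 at Ser73 with 10 µM ATP; on the % scale 0 is the no-effect control and ±100 the full control effect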
# Procedure, shortened: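 Inhibitors reduce antibody binding to phosphorylated biotin-cJun, lowering AlphaScreen luminescence. Lysates from HepG2 cells pre-activated by IL-1beta plus TNF-alpha supplied JNK3; compounds were titrated.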
# [5] = Cell Viability - N2a (AID 540; active means well fitted curve in the direction sought with a large enough effect; an effect the other way counts as inactive or inconclusive;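 further: plate controls were DMSO alone for no effect and tamoxifen control for full effect; nearly all actives have a fitted effect of over 45% in size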); settings: N2a mouse neuroblastoma cell viability; at 92.2 µM (top of the series)
# Procedure, shortened: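 Mouse neuroblastoma N2a cells, 1500/well, exposed to compounds 40 h at 37 °C in complete medium. Viability measured as cellular ATP by CellTiter-Glo luminescence; AC50 from Hill fits of concentration-response.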
# [6] = Cell Viability - NIH 3T3 (AID 541; active means well fitted curve in the direction sought with a large enough effect; an effect the other way counts as inactive or inconclusive;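 further: plate controls were DMSO alone for no effect and tamoxifen positive control for full effect; nearly all actives have a fitted effect of over 25% in size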); settings: NIH 3T3 cell viability, qHTS; activity change, negative = cytotoxicity: at 92.2 µM (top of the series)
# Procedure, shortened: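 Mouse NIH 3T3 fibroblasts, 1000 cells/well, rested 5 hr at 37 °C, then exposed to compound for 40 hr at 37 °C in complete medium. Viability read as intracellular ATP by CellTiter-Glo luminescence; AC50 from Hill-equation fits of concentration-response data.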
# [7] = Cell Viability - HUV-EC-C (AID 542; active means well fitted curve in the direction sought with a large enough effect; an effect the other way counts as inactive or inconclusive; further: on the % scale 0 is the no-effect control and ±100 the full control effect; nearly all actives have a fitted effect of over 35% in size); settings: HUV-EC-C endothelial cell viability, qHTS; series mostly up to 92.2 µM
# Procedure, shortened: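 HUV-EC-C human vascular endothelial cells, 1000/well, exposed to compound for 40 hr at 37 °C in complete medium. Intracellular ATP was read by CellTiter-Glo luminescence. AC50 came from Hill-equation fits of concentration-response data.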
# [8] = Cell Viability - H-4-II-E (AID 543; active means well fitted curve in the direction sought with a large enough effect; an effect the other way counts as inactive or inconclusive; further: nearly all actives have a fitted effect of over 35% in size; further: potency means the concentration at half of the fitted maximal effect); settings: H-4-II-E rat hepatoma viability; series mostly up to 92.2 µM
# Procedure, shortened: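 Rat hepatoma H-4-II-E cells, 1500 per well, treated 40 h at 37 °C in complete medium. Cellular ATP read by CellTiter-Glo luminescence; AC50 from Hill fits of concentration-response.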
# [9] = Cell Viability - SH-SY5Y (AID 544; active means well fitted curve in the direction sought with a large enough effect; an effect the other way counts as inactive or inconclusive;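 further: 0% = DMSO alone and -100% = 100 µM tamoxifen; nearly all actives have a fitted effect of over 55% in size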); settings: SH-SY5Y neuroblastoma cell viability; viability change, negative = cytotoxic: at 92.2 µM (top of the series)
# Procedure, shortened: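 SH-SY5Y human neuroblastoma cells (1500/well) incubated 5 h, then compound-treated 40 h at 37 °C in complete medium. Viability read as intracellular ATP by CellTiter-Glo luminescence after 20 min; AC50 from Hill-equation fits of qHTS concentration-response.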
# [10] = Cell Viability - Renal Proximal Tubule (AID 545; active means well fitted curve in the direction sought with a large enough effect; an effect the other way counts as inactive or inconclusive;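 further: 0% = DMSO only and -100% = 100 µM tamoxifen; nearly all actives have a fitted effect of over 40% in size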); settings: renal proximal tubule cells viability; at 91.7 µM (top of the series) unless noted
# Procedure, shortened: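 Luminescent ATP signal (CellTiter-Glo) served as the viability read-out after 40 hr compound exposure of freshly isolated rat proximal tubule cells at 37 °C. Concentration-dependent ATP loss was fitted with the Hill equation to give AC50.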
# Glucocorticoid receptor (Homo sapiens), sequence (P04150 whole entry, looked up, the tested form may be a part): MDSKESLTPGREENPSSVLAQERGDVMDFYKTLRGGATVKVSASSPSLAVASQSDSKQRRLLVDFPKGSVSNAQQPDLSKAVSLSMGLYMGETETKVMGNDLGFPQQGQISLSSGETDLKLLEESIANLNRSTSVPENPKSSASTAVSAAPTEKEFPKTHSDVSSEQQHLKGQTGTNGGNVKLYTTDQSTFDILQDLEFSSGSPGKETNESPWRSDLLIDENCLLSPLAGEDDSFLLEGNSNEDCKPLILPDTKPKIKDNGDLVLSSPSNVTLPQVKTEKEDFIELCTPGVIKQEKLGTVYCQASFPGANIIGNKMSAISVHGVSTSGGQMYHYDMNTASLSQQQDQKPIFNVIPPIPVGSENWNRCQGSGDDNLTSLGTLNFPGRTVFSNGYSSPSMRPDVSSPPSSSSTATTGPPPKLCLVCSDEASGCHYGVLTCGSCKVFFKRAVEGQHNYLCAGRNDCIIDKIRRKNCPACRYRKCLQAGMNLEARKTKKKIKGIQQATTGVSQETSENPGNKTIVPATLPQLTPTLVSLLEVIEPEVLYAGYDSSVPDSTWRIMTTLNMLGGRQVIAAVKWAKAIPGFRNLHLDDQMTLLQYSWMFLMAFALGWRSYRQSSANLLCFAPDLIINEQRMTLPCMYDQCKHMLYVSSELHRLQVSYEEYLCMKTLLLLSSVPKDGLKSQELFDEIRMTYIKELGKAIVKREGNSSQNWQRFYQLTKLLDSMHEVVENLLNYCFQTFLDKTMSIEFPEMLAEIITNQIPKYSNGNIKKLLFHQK
compound,measurement,setting,value
O=[N+]([O-])c1cc([As](=O)(O)O)ccc1O,"activity, negative = inhibition",[1]; at 17.2 µM (top of the series),10.9%
same,Potency,[2],> 20.6 µM
same,Potency,[3],> 20.6 µM
same,outcome,[4],inactive
N#CC(C#N)=Cc1ccc(O)c(O)c1,"activity, negative = inhibition",[1]; at 38 µM (top of the series),-24.2%
NCC1(CC(=O)O)CCCCC1,"activity, negative = inhibition",[1]; at 17.2 µM (top of the series),-0.102% and 1.2%
same,"activity, negative = inhibition",[1]; at 38 µM (top of the series),-12.4%
same,Potency,[2],> 46 µM and > 20.6 µM
same,Potency,[3],> 46 µM and > 20.6 µM
same,outcome,[4],inactive
Clc1cccc(N2CCNCC2)c1,"activity, negative = inhibition",[1]; at 38 µM (top of the series),3.38%
same,Potency,[2],> 46 µM
same,Potency,[3],> 46 µM
same,outcome,[4],inactive
CN1C[C@H](CNC(=O)OCc2ccccc2)C[C@@H]2c3cccc4c3c(cn4C)C[C@H]21,"activity, negative = inhibition",[1]; at 17.2 µM (top of the series),-8.15%
Cc1cccc(C)c1NC1=NCCCS1,"activity, negative = inhibition",[1]; at 17.2 µM (top of the series),3.23%
same,"activity, negative = inhibition",[1]; at 38 µM (top of the series),9.43%
same,outcome,[4],inactive
Cc1ncc(CNC(=O)N(CCCl)N=O)c(N)n1,"activity, negative = inhibition",[1]; at 38 µM (top of the series),-6.98%
same,Potency,[2],> 46 µM
same,Potency,[3],> 46 µM
same,outcome,[4],inactive
CCC(COC(=O)c1cc(OC)c(OC)c(OC)c1)(c1ccccc1)N(C)C (centres undefined),"activity, negative = inhibition",[1]; at 17.2 µM (top of the series),-7.98%
O=P1(NCCCl)OCCCN1CCCl (centres undefined),"activity, negative = inhibition",[1]; at 17.2 µM (top of the series),-3.9%
same,Potency,[2],> 20.6 µM
same,Potency,[3],> 20.6 µM
same,outcome,[4],inactive
O=c1[nH]c2ccccc2n1CCCN1CCC(n2c(=O)[nH]c3cc(Cl)ccc32)CC1,"activity, negative = inhibition",[1]; at 7.69 µM (top of the series),-2.55%
same,"activity, negative = inhibition",[1]; at 17.2 µM (top of the series),1.15% and 2.02%
same,"activity, negative = inhibition",[1]; at 38 µM (top of the series),-0.208%
same,outcome,[4],inactive
O=C1CC[C@@]2(O)[C@H]3Cc4ccc(O)c5c4[C@@]2(CCN3CC2CC2)[C@H]1O5,"activity, negative = inhibition",[1]; at 17.2 µM (top of the series),2.9%
NCC(CC(=O)O)c1ccc(Cl)cc1 (centres undefined),"activity, negative = inhibition",[1]; at 17.2 µM (top of the series),6.38%
same,Potency,[2],> 20.6 µM
CCn1cc(C(=O)O)c(=O)c2ccc(C)nc21,"activity, negative = inhibition",[1]; at 17.2 µM (top of the series),10.7% and -2.6%
same,"activity, negative = inhibition",[1]; at 38 µM (top of the series),-7%
same,outcome,[4],inactive
CC[N+]1(C)CCCC(OC(=O)C(O)(c2ccccc2)c2ccccc2)C1 (centres undefined),"activity, negative = inhibition",[1]; at 17.2 µM (top of the series),-1.5%
same,Potency,[2],> 20.6 µM
C=C1CC[C@@]2(O)[C@H]3Cc4ccc(O)c5c4[C@@]2(CCN3CC2CC2)[C@H]1O5,"activity, negative = inhibition",[1]; at 17.2 µM (top of the series),2.91%
same,Potency,[2],> 20.6 µM
COc1ccccc1N1CCNCC1,"activity, negative = inhibition",[1]; at 38 µM (top of the series),16.4%
same,Potency,[2],> 46 µM
same,Potency,[3],> 46 µM
COc1ccc(Cc2nccc3cc(OC)c(OC)cc23)cc1OC,"activity, negative = inhibition",[1]; at 17.2 µM (top of the series),-7.28%
same,"activity, negative = inhibition",[1]; at 38 µM (top of the series),-33.5%
CC(=O)[C@H]1CC[C@H]2[C@@H]3CC[C@H]4C[C@H](O)CC[C@]4(C)[C@H]3C(=O)C[C@]12C,"activity, negative = inhibition",[1]; at 17.2 µM (top of the series),-6.19%
CC(CCc1ccccc1)NC(C)C(O)c1ccc(O)cc1 (centres undefined),"activity, negative = inhibition",[1]; at 17.2 µM (top of the series),22.4%
same,Potency,[2],> 20.6 µM
CN(C)[C@@H]1C(=O)C(C(N)=O)=C(O)[C@@]2(O)C(=O)C3=C(O)c4c(O)cccc4[C@@](C)(O)[C@H]3C[C@@H]12,"activity, negative = inhibition",[1]; at 17.2 µM (top of the series),-6.17%
same,Potency,[2],> 20.6 µM
CCN(CC)C(=O)N[C@@H]1C=C2c3cccc4[nH]cc(c34)C[C@@H]2N(C)C1,"activity, negative = inhibition",[1]; at 38 µM (top of the series),4.62%
same,Potency,[2],> 46 µM
same,Potency,[3],> 46 µM
same,outcome,[4],inactive
Fc1ccc(C(OCCN2CCN(CCCc3ccccc3)CC2)c2ccc(F)cc2)cc1,"activity, negative = inhibition",[1]; at 17.2 µM (top of the series),-6.45%
same,"activity, negative = inhibition",[1]; at 38 µM (top of the series),-18.6%
same,Potency,[2],> 46 µM and > 20.6 µM
same,Potency,[3],> 46 µM and > 20.6 µM
same,outcome,[4],inactive
CCCN1CCC[C@@H]2Cc3[nH]ncc3C[C@H]21,"activity, negative = inhibition",[1]; at 17.2 µM (top of the series),8.2%
same,"activity, negative = inhibition",[1]; at 38 µM (top of the series),-2.11% and 14.3%
same,Potency,[2],> 46 µM and > 20.6 µM
same,Potency,[3],> 46 µM and > 20.6 µM
same,outcome,[4],inactive
c1ccc2c(c1)OCC(C1=NCCN1)O2 (centres undefined),"activity, negative = inhibition",[1]; at 17.2 µM (top of the series),-5.78%
same,Potency,[2],> 20.6 µM
NCC(O)c1ccc(O)cc1 (centres undefined),outcome,[4],inactive
same,"activity change, negative = cytotoxicity",[5],-14.9%
same,"activity change, negative = cytotoxicity",[6],-28.6%
same,outcome,[7],inactive
same,Potency,[8],inactive
same,"viability change, negative = cytotoxic",[9],-12.1%
same,"activity change, negative = cytotoxicity",[10],-6.15%
C[C@]12C/C(=C/O)C(=O)C[C@@H]1CC[C@@H]1[C@@H]2CC[C@@]2(C)[C@H]1CC[C@]2(C)O,outcome,[4],inactive
same,"activity change, negative = cytotoxicity",[6],-114% (active)
same,"viability change, negative = cytotoxic",[9],-95.9% (active)
same,"activity change, negative = cytotoxicity",[10],-89.1% (active)
Clc1ccc(COC(Cn2ccnc2)c2ccc(Cl)cc2Cl)cc1 (centres undefined),"activity, negative = inhibition",[1]; at 17.2 µM (top of the series),-23%
same,Potency,[2],> 20.6 µM
same,outcome,[4],inactive
same,"activity change, negative = cytotoxicity",[5],-110% (active)
same,"activity change, negative = cytotoxicity",[6],-82% (active)
same,Potency,[8],39.8 µM (active)
same,"viability change, negative = cytotoxic",[9],-84.8% (active)
same,"activity change, negative = cytotoxicity",[10],-83.1% (active)
CNCC(O)c1ccc(O)cc1 (centres undefined),"activity, negative = inhibition",[1]; at 17.2 µM (top of the series),14.9%
same,Potency,[2],> 20.6 µM
same,"activity change, negative = cytotoxicity",[5],-10.6%
same,"activity change, negative = cytotoxicity",[6],2.22%
same,outcome,[7],inactive
same,Potency,[8],inactive
same,"viability change, negative = cytotoxic",[9],-15.7%
same,"activity change, negative = cytotoxicity",[10],-6.79%

# From PubChem BioAssay (NCATS)
